An excerpt weighted towards active compounds, which were near 8.5% of everything screened.
KDM4E inh – JMJD2E (human) inhibition. JMJD2E catalytic domain, FDH-coupled NADH fluorescence (FDH is formaldehyde dehydrogenase). B2RXH2. Potency, µM (highest dose often 57.1 µM), usual class: inhibitors. AID 2147. 230,000 compounds, 1.6% hits; active means well fitted inhibition curve with a large enough effect, not every such curve was filed as active; inconclusive means small, poorly fitted or top-dose-only effect, or another doubt; inactive means no such curve, though single readings can be large or run the other way; further: nearly all actives have a fitted effect of over 50% in size
NPSR antag – neuropeptide S receptor (human) antagonism, cAMP | Potency, µM (highest dose often 38.3 µM), actives largely listed as inhibitors | CHO-NPSR cells, cAMP TR-FRET, antagonist mode | Q6W5P4 | AID 1461 | 220,000 compounds, 1% hits; active means well fitted curve in the direction sought with a large enough effect; inconclusive means small, poorly fitted or top-dose-only effect, or another doubt; inactive means no such curve, though single readings can be large; an effect the other way counts as inactive or inconclusive; further: nearly all actives have a fitted effect of over 50% in size
Coupling enz – inhibits coupling enzyme system, counter-screen for aldolase hits; coupling enzyme system counterscreen, AmpLite Red fluorescence; activity change, negative = inhibition, % at 58.2 µM, hits read low; 290,000 compounds, 0.67% hits; AID 2472; in the data active means activity change below about -30%
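Counterscreen of the coupled detection system alone, without aldolase: glyceraldehyde-3-phosphate coupling enzymes plus AmpLite Red readout. Compounds at 57.5 uM final, 10 min RT preincubation, 20 min RT reaction, fluorescence 525/598 nm.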
ALDH1A1 inh-1 – ALDH1A1 (human) enzyme inhibition. P00352. AID 1030. Purified ALDH1A1, NADH fluorescence, propionaldehyde substrate. 220,000 compounds, 7.3% hits. Potency, µM (highest dose often 75.3 µM), hits mostly inhibitors; active means well fitted inhibition curve with a large enough effect, not every such curve was filed as active; inconclusive means small, poorly fitted or top-dose-only effect, or another doubt; inactive means no such curve, though single readings can be large or run the other way
Sfp PPTase inh – inhibitors of Bacillus subtilis Sfp phosphopantetheinyl transferase | Potency, µM, usual class: inhibitors | Q9F4F7 | AID 1490 | Biochemical Sfp PPTase activity, qHTS | 310,000 compounds, 3.5% hits; active means well fitted curve in the direction sought with a large enough effect; inconclusive means small, poorly fitted or top-dose-only effect, or another doubt; inactive means no such curve, though single readings can be large; an effect the other way counts as inactive or inconclusive;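 further: the enzyme is Sfp with the accession as filed and its product quenches rhodamine fluorescence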
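After 15 min at room temperature with compound, 15 nM Sfp received 5 uM rhodamine-CoA plus 12.5 uM BHQ-2-ybbR (50 mM Hepes pH 7.6, 10 mM MgCl2). Rate came from the fluorescence difference over 30 min, ex 525/em 598 nm.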
RGS12 GoLoco inh-1 – RGS12 GoLoco-Gai1 interaction inhibition | P63096 | Gai1:RGS12 GoLoco peptide FP, rhodamine, 10 min | Potency, µM (highest dose often 61.6 µM), actives largely listed as inhibitors | 230,000 compounds, 0.44% hits | AID 880; active means well fitted inhibition curve with a large enough effect, not every such curve was filed as active; inactive means no such curve, though single readings can be large or run the other way; further: nearly all actives have a fitted effect of over 30% in size
RGS12 GoLoco inh-2 – RGS12 (human) GoLoco motif inhibition, red FP; shares compounds with RGS12 GoLoco inh-1; Gai1/rhodamine-RGS12 GoLoco peptide fluorescence polarization; Potency, µM (series often up to 57.1 µM), hits mostly inhibitors; 110 compounds, 50% hits; AID 2390; active means well fitted curve in the direction sought with a large enough effect; inconclusive means small, poorly fitted or top-dose-only effect, or another doubt; inactive means no such curve, though single readings can be large; an effect the other way counts as inactive or inconclusive
ALDH1A1 inh-2 – Inhibits human ALDH1A1, confirmation and counter-screen; shares compounds with ALDH1A1 inh-1; purified ALDH1A1, NADH fluorescence, propionaldehyde/NAD+; Potency, µM (doses to about 57.1 µM), usual class: inhibitors; 90 compounds, 90% hits; calls by dose curve
Sfp PPTase conf – Sfp phosphopantetheinyl transferase inhibition, confirmation | Potency, µM (doses to about 114 µM), hits mostly inhibitors | 380 compounds, 79% hits | shares compounds with Sfp PPTase inh | Sfp PPTase enzymatic assay, qHTS titration; active means well fitted curve in the direction sought with a large enough effect; inconclusive means small, poorly fitted or top-dose-only effect, or another doubt; inactive means no such curve, though single readings can be large; an effect the other way counts as inactive or inconclusive
Sfp PPTase gel – Inhibits Bacillus subtilis Sfp phosphopantetheinyl transferase | shares compounds with Sfp PPTase inh | purified Sfp, gel-based phosphopantetheinylation read-out | Potency, µM, most hits filed as inhibitors | 210 compounds, 20% hits;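 active means potency below 100 µM; inconclusive means dose-dependent response but potency above 100 µM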;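 further: potency is an IC50 for inhibitors of Sfp transfer activity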
CASP1 redox cat – caspase-1 inhibition with catalase present; shares compounds with Coupling enz; caspase-1 Ac-WEHD-AFC fluorescence rate, catalase buffer; Potency, µM (titrated, usually from 57.5 µM), hits mostly inhibitors; 30 tested, under 10 active
CASP1 inh CRC – confirmation of allosteric or competitive inhibitors of human caspase-1. purified caspase-1, fluorogenic substrate cleavage. 60 compounds, 20% hits. Potency, µM (doses to about 57.5 µM), usual class: inhibitors. shares compounds with Coupling enz
CASP7 inh CRC – confirmation of allosteric or competitive inhibitors of human caspase-7; shares compounds with Coupling enz; recombinant caspase-7, fluorogenic substrate cleavage; Potency, µM (top dose mostly 57.5 µM), usual class: inhibitors; 60 tested, under 10 active; AID 897; active means well fitted inhibition curve with a large enough effect in the main read-out, with a control signal flat, not every such curve was filed as active; inconclusive means small, poorly fitted or top-dose-only effect, or a change in a side signal; inactive means no such curve, though single readings can be large or run the other way
CASP7 redox cys – counter-screen for redox active caspase-7 inhibitors: cysteine buffer; shares compounds with Coupling enz; caspase-7 enzyme with cysteine, fluorogenic substrate, redox counterscreen; Potency, µM (doses to about 57.5 µM), usual class: inhibitors; 60 tested, under 10 active; AID 908
CASP7 redox cat – inhibits caspase-7 in catalase buffer, redox counter-screen; shares compounds with Coupling enz; Caspase-7 Ac-DEVD-AFC fluorescence rate, catalase buffer; 30 tested, under 10 active; Potency, µM (highest dose often 57.5 µM), hits mostly inhibitors; AID 909
Casp1 cysteine – caspase-1 inhibition with cysteine present. shares compounds with Coupling enz. recombinant caspase-1, fluorogenic substrate, cysteine buffer. Potency, µM (doses to about 57.5 µM), usual class: inhibitors. 60 tested, under 10 active. AID 929
A number is an active result; 0 = inactive; ? = inconclusive; - = no result given; ! = not active in a repeat. Unless noted, the call rests on the fitted dose curve; in most records, active means well fitted inhibition curve with a large enough effect in the main read-out, with a control signal flat; inconclusive means small, poorly fitted or top-dose-only effect, or a change in a side signal; inactive means no such curve, though single readings can be large or run the other way.

SMILES | KDM4E inh | NPSR antag | Coupling enz | ALDH1A1 inh-1 | Sfp PPTase inh | RGS12 GoLoco inh-1 | others
C[C@]12Cc3cn4c(nc3C=C1CCC1C2CC[C@@]2(C)[C@H]1CC[C@@]2(O)C#N)nc1ccccc14 (stereo partly specified) | 0 | 0 | - | ? | - | 0
COc1cc2c(cc1O)-c1c(O)c(OC)cc3c1[C@H](C2)N(C)CC3 | ? | - | 0 | ? | ? | 0 | CASP1 inh CRC=0;CASP7 inh CRC=0;CASP7 redox cys=0;Casp1 cysteine=0
COc1ccc(OC)c(C(O)C(C)N)c1 (stereo unspecified) | 0 | 0 | 0 | 0 | 0 | 0
C[C@@H](COc1ccccc1)N(CCCl)Cc1ccccc1 | 0 | - | 0 | 0 | 0 | 0
CC[N+]12CCC(CC1)C(C(O)(c1ccccc1)c1ccccc1)C2 (stereo unspecified) | 0 | 0 | 0 | - | 0 | 0
Oc1ccc2c3c1OC1C(O)CC[C@]4(O)C(C2)N(CC2CCC2)CC[C@]314 (stereo partly specified) | 0 | - | 0 | 0 | 0 | 28µM | RGS12 GoLoco inh-2=0
CCOC(=O)C1=CC(=C2C(=O)N(CC)C(=S)N(CC)C2=O)c2ccccc2O1 | 0 | 0 | 0 | ? | 50µM | 0 | Sfp PPTase conf=59µM;Sfp PPTase gel=0
Cn1ncnc2c(=O)n(C)c(=O)nc1-2 | 4µM | 1µM | -94 | ? | ? | 0 | CASP1 redox cat=1.1µM;CASP1 inh CRC=2µM;CASP7 inh CRC=4µM;CASP7 redox cys=0;CASP7 redox cat=?;Casp1 cysteine=0
CON(C)C(=O)Nc1ccc(Br)cc1 | - | - | 0 | - | 0 | -
CCCC[N+]12CCC(CC1)C(C(=O)c1cccs1)C2 (stereo unspecified) | 0 | 0 | 0 | 0 | 0 | 6.3µM | RGS12 GoLoco inh-2=16µM
O=C(Oc1ccccc1)N1CCC[C@@]2(CCN(Cc3nccs3)C2)C1 | - | - | 0 | 0 | 0 | 0
CCC(CO)(C(=O)OC1C[N+]2(C)CCC1CC2)c1ccccc1 (stereo unspecified) | 0 | 0 | 0 | 0 | 0 | 16µM | RGS12 GoLoco inh-2=16µM
CC(C)Nc1ccc(Nc2ccccc2)cc1 | - | - | - | 8.9µM | 8.9µM | 0 | Sfp PPTase conf=11µM;Sfp PPTase gel=?
CC(C)c1cc2c(c(O)c1O)[C@@]1(C(=O)O)CCCC(C)(C)[C@@H]1CC2 | - | - | -43 | 14µM | 1.4µM | 0 | Sfp PPTase conf=2.6µM;Sfp PPTase gel=0
COc1ccc(NC(=O)N2CC3(CCN(C(=O)Oc4ccccc4)CC3)C2)cc1 | - | - | 0 | ? | 0 | 0
Cc1ccc(Cn2cc(C=O)c3ccccc32)cc1 | - | - | 0 | - | 0 | -
OCCN1CCN(CCCN2c3ccccc3Sc3ccc(C(F)(F)F)cc32)CC1 | 0 | ? | 0 | 0 | 0 | 0
O=[N+]([O-])c1ccccc1CNCCc1c[nH]c2ccccc12 | - | - | 0 | - | 0 | -
O=C1C=CC(=O)c2c1ccc1c2ccc2ccccc21 | 0 | - | 0 | 0.32µM | 3.5µM | 0 | ALDH1A1 inh-2=0.32µM
O=C1C2CC=CCC2C(=O)N1SC(Cl)(Cl)Cl (stereo unspecified) | - | - | - | 0.4µM | 6.3µM | 0 | Sfp PPTase conf=9.4µM;Sfp PPTase gel=6.2µM
COc1ccc2c(c1OC)C(=O)OC2C1c2cc3c(cc2CCN1C)OCO3 (stereo unspecified) | ? | 0 | 0 | 0 | 0 | 20µM! | RGS12 GoLoco inh-2=0
CCN1CCN(Cc2cc3c(cc2[N+](=O)[O-])OCO3)CC1 | - | - | 0 | - | 0 | -
C[C@]12Cc3cn4c(nc3C=C1CC[C@H]1[C@@H]2CC[C@@]2(C)[C@H]1CC[C@@]2(O)C#N)nc1ccccc14 | - | - | - | - | - | - | CASP1 inh CRC=?;CASP7 inh CRC=?;CASP7 redox cys=?;Casp1 cysteine=?
C[C@H](N)[C@H](O)c1ccc(O)c(O)c1 | 4.5µM | - | -34 | 0 | 35µM | 0 | Sfp PPTase conf=?;Sfp PPTase gel=74µM
Cc1[nH]nc2c1C1(CCC3(CC1)OCCO3)C(C#N)=C(N)O2 | 0 | 0 | 0 | ? | 0 | 0
N#Cc1ccc(CN2CC3(CCNCC3)C2)cc1 | - | - | 0 | 0 | 0 | 0
CC[C@@]1(O)CC(O)c2c(cc3c(c2O)C(=O)c2c(O)ccc(O)c2C3=O)C1C(=O)OC (stereo partly specified) | 13µM | - | 0 | 0 | 0 | 2.8µM | RGS12 GoLoco inh-2=5µM
COc1cc2c3cc1Oc1c(OC)c(OC)cc4c1[C@@H](Cc1ccc(OC(=O)c5ccc([N+](=O)[O-])cc5)c(c1)Oc1ccc(cc1)C[C@@H]3N(C)CC2)N(C)CC4 | - | - | 0 | - | ? | -
Cc1cccc(N2CCc3c2nc2ccccc2c3N)c1 | ? | 0 | -34! | ? | 28µM | 0 | Sfp PPTase conf=26µM;Sfp PPTase gel=0
COc1cccc(N2C(=O)CC(=O)NC2=O)c1 | 0 | 0 | 0 | 0 | 0 | 0

High-throughput results deposited in PubChem by National Center for Advancing Translational Sciences (NCATS).
